Screening results from PubChem BioAssay.
A selection: hits, their analogues and other compounds. The true share with any hit is near 2.3%.
TRPM1 prom inh: reduces MITF-dependent TRPM1 promoter luciferase signal; inhibition, % at 12.5 µM; SK-MEL-5 TRPM1 promoter luciferase, 24 h; AID 488899; 330,000 tested, 0.83% active;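 active means mean inhibition across replicates of 60% or more, whatever share of single replicates reaches that level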
Gli-Sufu block: antagonists of Gli-Sufu signaling; Sufu-KO-LIGHT fibroblasts, Gli luciferase reporter luminescence; inhibition, % at 5 µM; 340,000 tested, 0.74% active; AID 588413;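 active means inhibition above about 55%, limit read from the data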;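 further: 0% = DMSO-treated cells and 100% = wells with medium but no cells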
EBV LMP1 NFkB: inhibitors of Epstein-Barr LMP1-induced NF-kappaB reporter; LMP1-induced NF-kappaB luciferase reporter cells, luminescence; inhibition, % at 12.5 µM; 350,000 tested, 0.69% active; in the data active means inhibition above about 41%;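 further: 0% = neutral control wells and 100% = reference inhibitor control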
697 NFkB inh: lowers PMA/ionomycin-induced NF-kB signal in 697 B cells; 697 B-cell NF-kB luciferase reporter, 16 h; inhibition, % at 4 µM; 330,000 tested, 0.33% active; AID 435022; in the data active means inhibition above about 35%
Shn3 inh set2: reduces Shn3 3'UTR luciferase signal in osteoblasts. inhibition, % at 12.5 µM. AID 588674. Clone20 osteoblast Shn3 3'UTR firefly luciferase, 24 h. 360,000 tested, 0.52% active;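 active means mean inhibition of at least 75% with every replicate also reaching 75%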;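 further: 0% = median of neutral control wells and 100% = pilot-screen positive control compound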
Jurkat NFkB inh: inhibitors of the PMA/ionomycin-induced NF-kB reporter in Jurkat cells | PMA/ionomycin-induced NF-kB luciferase reporter, luminescence | inhibition, % at 4 µM | 330,000 tested, 0.53% active; in the data active means inhibition above about 50%
697 NFkB conf: lowers PMA/ionomycin-induced NF-kB signal in 697 B cells; 2,000 tested, 35% active; 697 B-cell NF-kB luciferase, 16 h; inhibition, % at 4 µM; shares compounds with 697 NFkB inh; AID 449746; in the data active means inhibition mostly above about 28%, no sharp cut-off; inactive means mostly below about 22%
Numbers without * were called inactive.

What do the screens show for `O=C(c1ccc([N+](=O)[O-])cc1)N(Cc1ccc(Cl)cc1Cl)N1C(=O)CCCC1=O`?
TRPM1 prom inh: -9.8; Gli-Sufu block: 22.6; EBV LMP1 NFkB: 0.3; 697 NFkB inh: 8.8; Shn3 inh set2: -8.4; Jurkat NFkB inh: -23.7

Results for CC(C)CN1C(=O)c2ccc(C(=O)Nc3ccc(O)cc3C(=O)O)cc2C1=O ?
TRPM1 prom inh: 0.1; Gli-Sufu block: 1.0; EBV LMP1 NFkB: -5.9; 697 NFkB inh: 14.4; Shn3 inh set2: 6.8; Jurkat NFkB inh: 4.1

What do the screens show for `CCN1CCN(C(=O)CSc2cc(=O)n(CC)c3ccccc23)CC1`?
TRPM1 prom inh: -4.6; Gli-Sufu block: 30.2; EBV LMP1 NFkB: -26.5; 697 NFkB inh: 38.8*; Shn3 inh set2: 9.6; Jurkat NFkB inh: -3.5; 697 NFkB conf: 53.7*

How did O=C(O)c1ccc(-c2noc(-c3ccc(F)cc3)n2)cc1 do in these assays?
TRPM1 prom inh: -3.5; Gli-Sufu block: -93.9; EBV LMP1 NFkB: -26.8; 697 NFkB inh: -313.2; Shn3 inh set2: -179.4; Jurkat NFkB inh: -75.0; 697 NFkB conf: -282.7

Results for Cc1cccc2cc(CN(Cc3ccco3)C(=O)c3ccncc3)c(=O)[nH]c12 ?
TRPM1 prom inh: 14.1; Gli-Sufu block: -41.5; EBV LMP1 NFkB: 7.6; 697 NFkB inh: 35.7*; Shn3 inh set2: 10.1; Jurkat NFkB inh: -0.6; 697 NFkB conf: -3.4

How did O=C(CSc1nnc(-c2ccc(OC(F)F)cc2)o1)NC(=O)NCc1ccco1 do in these assays?
TRPM1 prom inh: 14.3; Gli-Sufu block: -9.5; EBV LMP1 NFkB: 1.4; 697 NFkB inh: -7.7; Shn3 inh set2: -4.9; Jurkat NFkB inh: -36.7

Results for Cc1cc(N2CCCCC2)n2nc(C)c(-c3ccccc3)c2n1 ?
TRPM1 prom inh: -24.8; Gli-Sufu block: -13.2; EBV LMP1 NFkB: 4.4; 697 NFkB inh: -23.9; Shn3 inh set2: -12.6; Jurkat NFkB inh: -16.6

How did COC(=O)CSc1nnc(-c2sc3ccccc3c2Cl)o1 do in these assays?
TRPM1 prom inh: -3.2; Gli-Sufu block: 5.3; EBV LMP1 NFkB: 4.2; 697 NFkB inh: 40.4*; Jurkat NFkB inh: -0.8; 697 NFkB conf: 42.5*

How did O=C(c1ccc(Cn2c(=S)[nH]c3cc4c(cc3c2=O)OCO4)cc1)N1CCN(c2ncccn2)CC1 do in these assays?
697 NFkB inh: 55.6*; Jurkat NFkB inh: 19.1; 697 NFkB conf: -7.1

What do the screens show for `COc1ccc(OC)c(S(=O)(=O)N2CCC(C(=O)NC3CC3)CC2)c1`?
TRPM1 prom inh: -13.9; Gli-Sufu block: 1.7; EBV LMP1 NFkB: -0.1; 697 NFkB inh: -6.2; Shn3 inh set2: -9.9; Jurkat NFkB inh: -6.1

What do the screens show for `CCCCC(=O)NC(c1ccc([N+](=O)[O-])cc1)c1c(O)ccc2ccccc12` (stereo not drawn)?
TRPM1 prom inh: 7.0; Gli-Sufu block: 6.0; EBV LMP1 NFkB: 1.2; 697 NFkB inh: -26.0; Shn3 inh set2: 33.3; Jurkat NFkB inh: 19.6

Results for COc1ccc2[nH]c3c(=O)n(CCCCC(=O)NCCN4CCCC4)c(=S)[nH]c3c2c1 ?
TRPM1 prom inh: -1.1; Gli-Sufu block: 2.6; EBV LMP1 NFkB: -5.5; 697 NFkB inh: -10.6; Shn3 inh set2: -24.1; Jurkat NFkB inh: -0.2

Results for O=C(NCCC1CCCCN1S(=O)(=O)c1ccc(Cl)cc1)C(=O)NCc1ccncc1 (stereo not drawn) ?
TRPM1 prom inh: 25.3; Gli-Sufu block: 25.4; EBV LMP1 NFkB: 7.6; 697 NFkB inh: 45.2*; Shn3 inh set2: 12.1; Jurkat NFkB inh: 2.6; 697 NFkB conf: 42.9*

How did Cc1ccc2c(c1)nnn2C1CCN(S(=O)(=O)c2ccc(C(=O)O)cc2)CC1 do in these assays?
TRPM1 prom inh: -13.5; Gli-Sufu block: -1.0; EBV LMP1 NFkB: -6.8; 697 NFkB inh: 10.1; Shn3 inh set2: 5.5; Jurkat NFkB inh: -3.5

What do the screens show for `CCn1c(=O)cc(OCC(=O)NCc2ccc(C)o2)c2ccccc21`?
TRPM1 prom inh: 3.1; Gli-Sufu block: 10.1; EBV LMP1 NFkB: -11.8; 697 NFkB inh: 36.1*; Shn3 inh set2: 6.1; Jurkat NFkB inh: 5.7; 697 NFkB conf: 41.8*

What do the screens show for `CC(C)N1C(=O)S/C(=C/c2ccc3c(c2)n(C)c(=O)n3C)C1=O`?
TRPM1 prom inh: -41.9; Gli-Sufu block: 11.1; EBV LMP1 NFkB: -8.4; 697 NFkB inh: 47.1*; Shn3 inh set2: 2.1; Jurkat NFkB inh: -7.7; 697 NFkB conf: 40.4*

Results for Cc1ccc(NC(=O)c2ccc([N+](=O)[O-])o2)c(C)c1 ?
TRPM1 prom inh: 23.3; Gli-Sufu block: -8.1; EBV LMP1 NFkB: -21.1; 697 NFkB inh: 16.7; Shn3 inh set2: 59.6; Jurkat NFkB inh: 12.9

Results for COc1ccc(NC(=O)CSc2nc(N)c(NC(=O)c3cccs3)c(=O)[nH]2)cc1 ?
TRPM1 prom inh: -3.9; Gli-Sufu block: 4.9; EBV LMP1 NFkB: -8.3; 697 NFkB inh: 10.4; Shn3 inh set2: 1.0; Jurkat NFkB inh: -2.3

What do the screens show for `COc1ccc(CNc2nc3ccccc3n2CCN2CCCCC2)cc1`?
TRPM1 prom inh: -8.8; Gli-Sufu block: 35.3; EBV LMP1 NFkB: 6.9; 697 NFkB inh: -33.7; Shn3 inh set2: 38.4; Jurkat NFkB inh: -9.4

What do the screens show for `O=C(NCc1ccccc1)C1CCN(S(=O)(=O)N2CCOCC2)CC1`?
TRPM1 prom inh: -6.7; Gli-Sufu block: 2.8; EBV LMP1 NFkB: 7.9; 697 NFkB inh: 40.8*; Shn3 inh set2: -0.3; Jurkat NFkB inh: -4.7; 697 NFkB conf: -3.6

What do the screens show for `CC(C)N(C)c1ncnc2c1ncn2[C@H]1CN(Cc2cccnc2)C[C@@H](CO)O1`?
Shn3 inh set2: -16.0

What do the screens show for `Cn1c(=O)cc(SCC(=O)N2CCN(C3CCCCC3)CC2)c2ccccc21`?
TRPM1 prom inh: 5.0; Gli-Sufu block: 18.1; EBV LMP1 NFkB: -25.1; 697 NFkB inh: 37.9*; Shn3 inh set2: -36.5; Jurkat NFkB inh: -9.0; 697 NFkB conf: 22.9

Results for Cc1cccc(C2NC(=O)c3ccccc3O2)c1 (stereo not drawn) ?
TRPM1 prom inh: -15.4; Gli-Sufu block: -22.2; EBV LMP1 NFkB: 0.5; 697 NFkB inh: -3.9; Shn3 inh set2: -5.1; Jurkat NFkB inh: -6.4

What do the screens show for `O=C(O)CC1S/C(=N/N=C/c2ccccn2)NC1=O` (stereo not drawn)?
TRPM1 prom inh: 13.0; Gli-Sufu block: 9.0; EBV LMP1 NFkB: 4.1; 697 NFkB inh: 14.8; Shn3 inh set2: 13.5; Jurkat NFkB inh: -5.1

What do the screens show for `O=[N+]([O-])c1ccc(Cl)cc1CNc1ccc(F)c(F)c1`?
TRPM1 prom inh: 4.2; Gli-Sufu block: -5.3; EBV LMP1 NFkB: -7.2; 697 NFkB inh: 14.2; Shn3 inh set2: 3.3; Jurkat NFkB inh: 2.7

Results for CCOc1ccc(CC(=O)Nc2cccc(-c3ccc4nnc(C)n4n3)c2)cc1 ?
TRPM1 prom inh: -1.5; Gli-Sufu block: 8.8; EBV LMP1 NFkB: 9.5; 697 NFkB inh: 9.4; Shn3 inh set2: 0.3; Jurkat NFkB inh: 5.3

Results for COc1ccccc1N1CCN(Cc2ccc(OC)c(OC)c2OC)CC1 ?
TRPM1 prom inh: -1.8; Gli-Sufu block: 13.2; EBV LMP1 NFkB: 4.5; 697 NFkB inh: 16.0; Shn3 inh set2: 19.2; Jurkat NFkB inh: 15.6
